Sampled rows, rich in hits. Any-hit rate of the full collection: about 2.7%.
GLP-1R inv ag: acts as inverse agonist at human GLP-1 receptor; P43220; HEK293 GLP-1R CRE-luciferase, luminescence, 24 h; GLP-1R form is constitutively active; Potency, µM (top dose mostly 38.3 µM), most hits filed as inhibitors; actives 1.6% (n = 410,000); also: nearly all actives have a fitted effect of over 55% in size
Target sequence (P43220 whole entry, looked up): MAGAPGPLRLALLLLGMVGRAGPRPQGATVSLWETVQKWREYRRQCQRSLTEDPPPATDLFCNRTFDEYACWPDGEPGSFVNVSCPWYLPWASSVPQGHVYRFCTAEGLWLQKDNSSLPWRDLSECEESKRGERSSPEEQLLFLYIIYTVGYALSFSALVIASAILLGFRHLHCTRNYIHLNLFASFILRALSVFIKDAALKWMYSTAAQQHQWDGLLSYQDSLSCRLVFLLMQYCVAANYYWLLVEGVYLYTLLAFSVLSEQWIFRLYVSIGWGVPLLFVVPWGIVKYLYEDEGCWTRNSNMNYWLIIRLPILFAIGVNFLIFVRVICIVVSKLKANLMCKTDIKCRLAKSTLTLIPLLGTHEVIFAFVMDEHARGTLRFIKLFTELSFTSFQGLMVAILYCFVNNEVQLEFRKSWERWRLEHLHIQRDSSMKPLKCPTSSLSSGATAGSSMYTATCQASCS
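Readout was luciferase luminescence, measured 12 min after detection reagent at room temperature. Beforehand, GLP-1R reporter HEK293 cells had sat 12 h, then received compounds for 24 hr at 37 deg C.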
GLP1R ag: GLP-1 receptor (human) agonism; P43220; HEK293 GLP-1R CRE-luciferase, luminescence, 4-6 h; cells express a hypersensitive GLP-1R form; Potency, µM (series often up to 45.6 µM), actives largely listed as activators; actives 0.007% (n = 380,000)
Integrin act MD: integrin-mediated muscular dystrophy alleviation activation; alpha7betagal myoblasts, beta-gal FDG fluorescence, 48 h; Potency, µM (doses to about 38.3 µM), usual class: activators; actives 0.064% (n = 350,000); also: nearly all actives have a fitted effect of over 60% in size
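Alpha7betagal+/- myoblasts (passage 13) were plated 16-24 hr, then exposed to compounds (1:260 dilution of DMSO stock) for 48 hours at 37C. After MPER lysis, β-galactosidase reporter activity was read as FDG fluorescence (ex 480/em 540) after 30 minutes.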
BRCA1 expr act: activators of BRCA1 expression. actives 1.1% (n = 380,000). Potency, µM (series often up to 46.1 µM), actives largely listed as activators. MCF7-BRCA1-FFLuc reporter, luminescence, 48 h; response scale: scaled: vehicle 0%, 10 µM genistein 100%; also: nearly all actives have a fitted effect of over 80% in size
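Compounds are tested at multiple concentrations on MCF7 BRCA1-luciferase reporter cells seeded at 2000 per well; after 48 h, a single luminescence end-point is taken and curves fitted to the normalized data.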
HEK293 tox: cytotoxicity in counter-screen for GLP-1R inverse agonists. AID 624418. Potency, µM (doses to about 38.3 µM), usual class: inhibitors. actives 0.13% (n = 410,000). HEK293 cAMP-luciferase reporter cells, luminescence, 24 h;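 also: loss of luciferase light is scored as toxicity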
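Luminescence readout: signal drop marks cytotoxicity. Plated cells grew 12 h at 37 °C, 5% CO2, received 23 nL compound for 24 h, then got luciferase reagent, read after 12 min at RT.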
Large screens that a line does not name were inactive. Calls follow the shape of the dose curve; as a rule, active = well fitted curve in the direction sought with a large enough effect; inconclusive = small, poorly fitted or top-dose-only effect, or another doubt; inactive = no such curve, though single readings can be large; an effect the other way counts as inactive or inconclusive.

Cc1cccc(C(=O)NNC(=O)c2cccc(C)c2)c1	none
Cc1ccc(S(=O)(=O)c2ccc([N+](=O)[O-])cn2)cc1	GLP-1R inv ag 7.9µM, HEK293 tox inconclusive
CCCOc1ccc(C2C(=O)N(C3CCC(C)CC3)CC(=O)N2CCc2ccccc2)cc1OC (stereo not given)	none (no result: GLP1R ag, Integrin act MD, BRCA1 expr act)
CC(=O)Nc1ccc2c(c1Br)Cc1ccccc1-2	GLP-1R inv ag inconclusive, BRCA1 expr act 3.2µM
Nc1sc(Cc2ccccc2)cc1C(=O)c1c(-c2ccccc2)[nH]c2ccccc12	GLP-1R inv ag 5.6µM, HEK293 tox inconclusive (no result: GLP1R ag, Integrin act MD, BRCA1 expr act)
CC1CCCCC1NCC(=O)Nc1ccccc1-c1ccccc1 (stereo not given)	GLP-1R inv ag 4.5µM
CNC(=O)Cn1cc(S(=O)(=O)Cc2ccccc2F)c2ccccc21	none (no result: GLP1R ag, Integrin act MD, BRCA1 expr act)
CC(=O)c1cc(-c2ccccc2)n(CCC(=O)NC(C)c2ccccc2)c1C (stereo not given)	none (no result: GLP1R ag, Integrin act MD, BRCA1 expr act)
Cc1ccc(CNC(=O)c2ccc3c(c2)N(Cc2ccccc2F)C(=O)c2ccccc2S3(=O)=O)cc1	none (no result: Integrin act MD)
CCOc1ccc(C(=O)COC(=O)C2COc3ccccc3O2)cc1 (stereo not given)	none
Cc1occc1C(=O)NC1CCCCCCC1	GLP-1R inv ag inconclusive, BRCA1 expr act 14µM
COC(=O)c1ccc(NC(=S)NC2CC2)cc1	none
CCCCCCN1C[C@H](O)[C@@H](n2cc(-c3ccc(F)cc3)nn2)C[C@@H]1c1ccccc1	GLP-1R inv ag 5µM
Cc1ccc(-c2nc3c(cnn3-c3ccccc3)c(=O)n2-c2cccc(Cl)c2)cc1	GLP-1R inv ag 4.47µM (no result: GLP1R ag, Integrin act MD, BRCA1 expr act)
CCOC(=O)c1cc(-c2ccc(C)cc2)nn1Cc1ccccc1	GLP-1R inv ag inconclusive, BRCA1 expr act 10µM (no result: Integrin act MD)
Nc1cc(S(=O)(=O)N2CCCCC2)ccc1Oc1ccc(Cl)cc1	GLP-1R inv ag inconclusive, Integrin act MD inconclusive
COc1ccc(-c2noc(CCC(=O)NCC3CCN(Cc4cccc(C)c4)CC3)n2)cc1	GLP-1R inv ag 11.2µM
C[C@H]1CN([C@@H](C)CO)C(=O)Cc2cc(NC(=O)C3CC3)ccc2O[C@H]1CN(C)Cc1ccc(Oc2ccccc2)cc1	GLP-1R inv ag 10µM
Cc1ccc(NC(=O)c2cc(S(=O)(=O)NCCC3=CCCCC3)ccc2F)cc1F	GLP-1R inv ag 2µM
O=C(Nc1ccc(Cl)cc1)c1sccc1-n1cccc1	GLP-1R inv ag 4.47µM
c1ccc(-c2ccc3ccccc3n2)cc1	BRCA1 expr act 11.2µM
COc1ccccc1/C=C/c1nc2ccccc2s1	none (no result: GLP-1R inv ag, GLP1R ag, Integrin act MD, HEK293 tox)
CSc1ccccc1C(=O)N(C)C(c1ccccc1)c1ccccc1	GLP-1R inv ag 8.9µM
Cc1ccc(C2CN=NC23CCc2ccccc2C3=O)cc1 (stereo not given)	none
CC1=C(c2ccc(NN=C(C#N)C#N)cc2)NNC(=O)C1	none (no result: GLP-1R inv ag, Integrin act MD, BRCA1 expr act, HEK293 tox)
O=C(CSc1nccn1Cc1ccc(F)cc1)Nc1nc2ccccc2s1	GLP-1R inv ag inconclusive (no result: Integrin act MD)
CCc1ccc(-c2cc(C)no2)cc1S(=O)(=O)N1CCN(c2ccccc2F)CC1	none
O=C(OCC(=O)N1CCCCC1)c1c[nH]c2ccccc12	BRCA1 expr act 6.3µM
CCN(CC)CCN(C(=O)c1ccc2c(c1)OCCO2)c1nc2c(Cl)cccc2s1	GLP-1R inv ag inconclusive, HEK293 tox inconclusive
COc1ccc(N2C(=O)c3ccccc3NC2c2ccc(OC)c(CSc3ccccn3)c2)cc1 (stereo not given)	none
COC(=O)c1ccc(OCCOc2ccccc2)cc1	none
O=C(COC(=O)C1CC1)Nc1ccc(N=Nc2ccccc2)cc1	BRCA1 expr act 2.5µM
Cc1cc(C)c(NC(=O)c2ccc(S(=O)(=O)N(C)C)cc2)c(C)n1	none
CCOC(=O)c1cnc(-n2nc(C)cc2C)nc1Nc1ccc(OC)cc1	HEK293 tox inconclusive
COc1ccc(CCNC(=O)c2nn(C)cc2Cl)cc1	Integrin act MD inconclusive, BRCA1 expr act 7.94µM
O=C(CSc1ncccc1C(=O)O)c1cccc(C(F)(F)F)c1	BRCA1 expr act 15.8µM
CC(C)(C)NC(=O)NC(=O)CN1CCN(C(c2ccccc2)c2ccccc2)CC1	GLP-1R inv ag 5µM
O=C(COc1ccc(F)cc1)Nc1nc2c(s1)CCCC2	GLP-1R inv ag inconclusive, BRCA1 expr act 12.6µM
OCCN(CCO)CC(O)COc1ccc(C23CC4CC(CC(C4)C2)C3)cc1 (stereo not given)	GLP-1R inv ag 2.8µM, GLP1R ag inconclusive, HEK293 tox inconclusive
Cc1ccc(-c2cc(N)n3nc(-c4ccc(C)cc4)cc3n2)cc1	HEK293 tox inconclusive
CCN(c1ccccc1)S(=O)(=O)c1ccc(OC)c(NC(=O)Cc2ccccc2OC)c1	GLP-1R inv ag 10µM
CC(C)(C)NC[C@H](O)CSc1nc(-c2ccc(C(N)=O)s2)cs1	none (no result: GLP-1R inv ag, Integrin act MD, BRCA1 expr act, HEK293 tox)
NS(=O)(=O)c1cccc(NC(=S)NC(=O)C23CC4CC(CC(C4)C2)C3)c1	GLP-1R inv ag 1.3µM
Cc1cc(Cl)ccc1NC(=O)CCC(=O)N/N=C/c1cc([N+](=O)[O-])ccc1O	none
Cc1cc(C)nc(-n2nc(C)c3c2N(Cc2ccccc2C)C(=O)CC3c2ccc(Cl)cc2)n1 (stereo not given)	none (no result: GLP1R ag, Integrin act MD, BRCA1 expr act)
CCCN1CCN(C(=O)C2CCN(S(=O)(=O)c3c(C)noc3/C=C/c3ccc(C)cc3)CC2)CC1	GLP-1R inv ag 3.2µM, HEK293 tox inconclusive
Cc1nn2c(C)c(C(=O)NCc3ccco3)cnc2c1-c1ccccc1	none (no result: GLP1R ag, Integrin act MD, BRCA1 expr act)
O=C1CC(c2ccccc2)=C(c2ccccc2)C1c1ccccc1 (stereo not given)	GLP-1R inv ag 14µM
O=C(Nc1ccccc1C(=O)Nc1ccc(Br)cn1)c1ccccc1Cl	GLP-1R inv ag 10µM
Cc1cccc(-n2cnc(C(=O)NC3CCCCCC3)c2)n1	BRCA1 expr act 10µM
CC(C)COC(=O)N(C)c1ccc(C(O)(C(F)(F)F)C(F)(F)F)cc1	GLP-1R inv ag 8.91µM
Cc1cc(Cl)c2oc(C(=O)N3CCOCC3)c(C)c2c1	BRCA1 expr act inconclusive
CCN(CC)CCNC(=O)c1ccc(Cl)c(S(=O)(=O)N2CCCCCC2)c1	GLP-1R inv ag 2.5µM
CC1CCc2nc(/C(C#N)=C/c3ccncc3)sc2C1 (stereo not given)	BRCA1 expr act 11.2µM
CCc1ccc(CNC(=O)C2CCN(C(=O)N3CC(CC)Oc4ccc(C)cc43)CC2)cc1 (stereo not given)	GLP-1R inv ag inconclusive (no result: GLP1R ag, Integrin act MD, BRCA1 expr act)
Cc1cc(NC(=O)CN(C)S(=O)(=O)c2ccc3c(c2)CCCC(=O)N3)ccc1Br	GLP-1R inv ag inconclusive (no result: Integrin act MD)
CC1CCN(C(C(=O)Nc2ccc(C(C)C)cc2)c2ccc3c(c2)OCO3)CC1 (stereo not given)	GLP-1R inv ag 4.5µM
CCn1nnnc1SCC(=O)N(C1CCCCC1)C1CCCCC1	GLP-1R inv ag 8.91µM

From PubChem
